Source: PubChem
Shown are actives, neighbours in structure and some others; about 9.4% of the full set was active somewhere.
FLuc counter: inhibits or activates purified firefly luciferase, miR-21 counter-screen | P08659 | AID 588342 | Potency, µM (doses to about 57.5 µM), inactives show top-dose activity change, negative = inhibition, actives largely listed as inhibitors | 360,000 tested, 6.9% active | purified FLuc, Km substrates, luminescence inhibition;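 also: plate controls were vehicle for no effect and reference inhibitor for full effect; nearly all actives have a fitted effect of over 55% in size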
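Purified P. pyralis luciferase (10nM final) with 10uM D-luciferin and 10uM ATP (Km levels) in 50mM Tris acetate pH 7.5, 10mM Mg acetate, 0.01% Tween-20, 0.05% BSA; qHTS 6-point titration, ~60 µM downward; luminescence read.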
Rab9 prom act: activators of Rab9 promoter; Huh7 Rab9 promoter-luciferase reporter, luminescence, 24 h; AID 485297; Potency, µM (doses to about 9.22 µM), without a hit: at the top dose activation, negative = inhibition, most hits filed as activators; 320,000 tested, 2.8% active; also: % of control where 0% means no effect; nearly all actives have a fitted effect of over 60% in size
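Huh7 reporter line, Rab9 promoter upstream of luciferase. Compound exposure 24 h at 37 °C in reduced-serum medium with 10% FBS. Read-out: luminescence.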
ELG1 genotoxic: induces genotoxicity in HEK293T cells with luciferase-tagged ELG1; Potency, µM (top dose mostly 46 µM), without a hit: top-dose activity change, positive = activation, most hits filed as activators; AID 504466; HEK293T ELG1-luciferase reporter, luminescence, 16 h; 330,000 tested, 1.3% active; also: % of control where 0% means no effect; nearly all actives have a fitted effect of over 60% in size
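HEK293T cells expressing luciferase-tagged ELG1 were exposed to compound or DMSO vehicle for 16 hr at 37 °C and 5% CO2. Luciferase activity was then measured with ONE-Glo after 30 min at room temperature.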
SMN2 splice enh: enhancers of SMN2 splice variant expression; 210,000 tested, 2.8% active; HEK293 SMN2-luciferase splicing reporter, luminescence, 30-36 h; Potency, µM (series often up to 46.1 µM), for inactives: at the top dose activity change, positive = activation, most hits filed as activators; AID 1458; also: % of control where 0% means no effect; nearly all actives have a fitted effect of over 55% in size
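HEK293 cells carry an SMN2 […]–luciferase reporter in which exon 7 inclusion puts luciferase in frame. Cells were plated 10-12 h before compound addition, then incubated 30-36 h at 37C. ONE-Glo luminescence was read; sodium butyrate at 4.5 mM final served as control.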
ELG1 repair inh: ELG1-dependent DNA repair inhibition | 330,000 tested, 2.3% active | AID 504467 | Potency, µM (top dose mostly 46.1 µM), for the others: at the highest dose activity change, negative = inhibition, most hits filed as inhibitors | HEK293T ELG1-luciferase reporter, luminescence, 16 h; DNA damage induced by 5-fluorouridine; also: % is scaled to controls: 0 for no effect and ±100 for the full control effect; nearly all actives have a fitted effect of over 55% in size
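Reporter activity after DNA damage by 5-fluorouridine is monitored. Compound-treated cells incubate 16 hr at 37 °C, then ONE-Glo is added for 30 min before luminescence reading.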
NPC1 prom act: activates the NPC1 promoter. 320,000 tested, 2.4% active. Huh7 NPC1 promoter luciferase reporter, 24 h. Potency, µM (doses to about 9.22 µM), for the others: at the top dose activation, usual class: activators; also: % of control where 0% means no effect; nearly all actives have a fitted effect of over 60% in size
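NPC1 promoter–luciferase Huh7 cells; 24 h compound; luminescence.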
ELG1 FLuc counter: luciferase inhibition in cell-free luciferin readout for ELG1 hits | shares compounds with ELG1 repair inh | cell-free firefly luciferase luminescence counter-screen, ViewLux | Potency, µM (titrated, usually from 46.1 µM), without a hit: at the top dose activity change, negative = inhibition, usual class: inhibitors | 350 tested, 3% active; also: % is scaled to controls: 0 for no effect and ±100 for the full control effect
ELG1-Luc inh: human ELG1 repair inhibition, luciferase-tagged ELG1 confirmation. 670 tested, 68% active. Potency, µM (titrated, usually from 46.1 µM), inactives show at the highest dose activity change, negative = inhibition, usual class: inhibitors. HEK293T ELG1-luciferase levels, luminescence; cells co-treated with 5-fluorouridine. shares compounds with ELG1 repair inh; also: % is scaled to controls: 0 for no effect and ±100 for the full control effect; nearly all actives have a fitted effect of over 55% in size
Target sequence (Q96QE3 whole entry, looked up): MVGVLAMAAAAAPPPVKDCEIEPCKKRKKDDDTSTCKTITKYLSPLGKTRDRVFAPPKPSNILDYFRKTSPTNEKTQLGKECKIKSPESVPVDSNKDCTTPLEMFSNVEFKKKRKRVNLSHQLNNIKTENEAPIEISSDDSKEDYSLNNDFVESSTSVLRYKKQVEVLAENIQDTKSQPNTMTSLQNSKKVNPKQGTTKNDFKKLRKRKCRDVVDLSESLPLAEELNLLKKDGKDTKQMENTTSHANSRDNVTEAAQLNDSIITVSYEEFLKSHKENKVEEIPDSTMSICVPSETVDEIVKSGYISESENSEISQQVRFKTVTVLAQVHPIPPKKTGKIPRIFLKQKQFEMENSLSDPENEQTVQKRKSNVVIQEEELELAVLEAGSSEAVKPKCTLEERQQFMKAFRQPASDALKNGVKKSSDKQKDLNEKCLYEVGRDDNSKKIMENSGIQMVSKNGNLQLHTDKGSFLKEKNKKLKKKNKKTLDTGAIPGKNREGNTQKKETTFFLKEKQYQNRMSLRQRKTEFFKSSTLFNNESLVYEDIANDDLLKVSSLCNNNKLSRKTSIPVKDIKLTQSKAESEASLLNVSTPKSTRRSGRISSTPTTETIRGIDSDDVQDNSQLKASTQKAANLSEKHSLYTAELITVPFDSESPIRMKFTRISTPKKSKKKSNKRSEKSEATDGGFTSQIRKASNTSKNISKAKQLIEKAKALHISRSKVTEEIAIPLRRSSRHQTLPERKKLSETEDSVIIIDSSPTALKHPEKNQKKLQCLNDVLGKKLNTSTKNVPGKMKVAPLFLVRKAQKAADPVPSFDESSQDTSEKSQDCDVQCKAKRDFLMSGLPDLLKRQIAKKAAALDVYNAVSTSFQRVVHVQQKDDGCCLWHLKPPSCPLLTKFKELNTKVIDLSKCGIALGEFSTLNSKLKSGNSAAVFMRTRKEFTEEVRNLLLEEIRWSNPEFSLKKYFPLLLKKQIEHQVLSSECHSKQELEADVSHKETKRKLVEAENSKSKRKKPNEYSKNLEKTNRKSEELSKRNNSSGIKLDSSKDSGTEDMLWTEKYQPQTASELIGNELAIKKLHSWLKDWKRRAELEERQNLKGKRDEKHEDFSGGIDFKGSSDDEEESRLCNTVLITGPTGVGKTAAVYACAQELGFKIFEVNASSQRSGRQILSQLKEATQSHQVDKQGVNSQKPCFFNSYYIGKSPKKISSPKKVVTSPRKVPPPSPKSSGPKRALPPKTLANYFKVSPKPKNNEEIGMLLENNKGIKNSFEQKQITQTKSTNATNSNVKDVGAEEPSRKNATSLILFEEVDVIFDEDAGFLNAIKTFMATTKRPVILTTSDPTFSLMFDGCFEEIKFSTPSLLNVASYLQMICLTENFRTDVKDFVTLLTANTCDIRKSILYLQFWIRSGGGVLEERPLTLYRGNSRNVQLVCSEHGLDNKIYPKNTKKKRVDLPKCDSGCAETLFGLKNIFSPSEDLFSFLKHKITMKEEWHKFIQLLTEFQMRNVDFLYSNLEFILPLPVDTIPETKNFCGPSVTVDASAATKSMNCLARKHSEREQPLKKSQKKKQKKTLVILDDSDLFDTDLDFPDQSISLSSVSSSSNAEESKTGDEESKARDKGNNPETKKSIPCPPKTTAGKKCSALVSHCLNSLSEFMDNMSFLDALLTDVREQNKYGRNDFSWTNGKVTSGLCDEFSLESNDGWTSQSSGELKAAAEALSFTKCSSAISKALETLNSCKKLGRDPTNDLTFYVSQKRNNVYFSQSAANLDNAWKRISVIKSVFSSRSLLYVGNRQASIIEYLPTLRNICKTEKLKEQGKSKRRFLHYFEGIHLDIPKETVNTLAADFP
ELG1 MMS Luc: inhibits ELG1-dependent repair under MMS stimulation in HEK293T cells | AID 624249 | HEK293T luciferase-tagged ELG1 level, MMS stimulated | shares compounds with ELG1 repair inh | 670 tested, 53% active | Potency, µM (highest dose often 46.1 µM), for inactives: at the top dose activity change, negative = inhibition, usual class: inhibitors; also: % is scaled to controls: 0 for no effect and ±100 for the full control effect; nearly all actives have a fitted effect of over 60% in size
ELG1 5-FU: confirmation of ELG1 repair inhibitors: viability with 5FU. AID 624250. shares compounds with ELG1 repair inh. 670 tested, under 10 active. Potency, µM (top dose mostly 46.1 µM), for the others: top-dose activity change, negative = viability loss, usual class: cytotoxic. cell viability with 5-FU, ELG1-dependent repair;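 also: ELG1-luc HEK293T cells cotreated with 5-fluorouridine at 10 µM final; viability measured 16 h after compound addition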
ELG1 MMS viab: confirmation of ELG1 repair inhibitors: viability with MMS. shares compounds with ELG1 repair inh. Cell viability with MMS, ELG1-dependent DNA repair. Potency, µM (highest dose often 46.1 µM), for the others: at the top dose activity change, negative = viability loss, actives largely listed as cytotoxic. 670 tested, 33% active. AID 624251;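 also: ELG1-luc HEK293T cells co-treated with 10 µM MMS; viability read 16 h after compound addition; % is scaled to controls: 0 for no effect and ±100 for the full control effect; nearly all actives have a fitted effect of over 60% in size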
ELG1 unstim viab: unstimulated viability counter-screen for ELG1 repair hits; AID 624252; cell viability counter-screen, unstimulated, luminescence; shares compounds with ELG1 repair inh; Potency, µM (titrated, usually from 45.9 µM), for the others: top-dose activity change, negative = loss of viability, hits mostly cytotoxic; 900 tested, 8% active;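 also: compound exposure lasted 16 hours before reading; % is scaled to controls: 0 for no effect and ±100 for the full control effect; nearly all actives have a fitted effect of over 55% in size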
FLuc enzyme: counter-screen for ELG1 repair inhibitors: firefly luciferase inhibition | Potency, µM (highest dose often 57.5 µM), for inactives: top-dose activity, negative = inhibition, actives largely listed as inhibitors | 350 tested, 10% active | shares compounds with ELG1 repair inh | purified firefly luciferase, luminescence counter-screen; also: % is scaled to controls: 0 for no effect and ±100 for the full control effect
* marks the source's active call; other numbers are inactive results; ? = inconclusive; . = no result shown; [ ] = another dose, or the depositor's remark. Calls follow the shape of the dose curve; as a rule, active = well fitted curve in the direction sought with a large enough effect; inconclusive = small, poorly fitted or top-dose-only effect, or another doubt; inactive = no such curve, though single readings can be large; an effect the other way counts as inactive or inconclusive. Potency is read from the fitted curve at half-maximal effect.

SMILES | FLuc counter | Rab9 prom act | ELG1 genotoxic | SMN2 splice enh | ELG1 repair inh | NPC1 prom act | ELG1 FLuc counter | ELG1-Luc inh | ELG1 MMS Luc | ELG1 5-FU | ELG1 MMS viab | ELG1 unstim viab | FLuc enzyme
COc1ccccc1N1CCN(C(=O)CCCN2C(=O)c3cccc4cccc(c34)C2=O)CC1 | -16% | -5% | -11% | -4% | 4.6µM* | -2% | . | 7.9µM* | ? | ? | -4% | ? | .
Cc1nc(-c2ccccc2)sc1C(=O)O | ? | 23% | 9% | ? | ? | 19% | . | . | . | . | . | . | .
O=C(CCSCc1ccc(Cl)cc1)N1CCN(c2ccccc2F)CC1 | -10% | . | . | . | . | . | . | . | . | . | . | . | .
Cc1noc(Cn2c(=O)c3ccccc3n(CC(=O)Nc3ccccc3C(F)(F)F)c2=O)n1 | -5% | . | . | . | . | . | . | . | . | . | . | . | .
C=CC[C@@H](CC(=O)N[C@H](CO)Cc1ccccc1)C(=O)NC[C@H](OC(=O)[C@@H](CC=C)Cc1ccc(F)cc1)c1ccccc1 | . | . | -5% | . | 4.6µM* | . | . | ? | 10µM* | ? | 3% | -4% | .
O=C(Nc1ccccc1)c1nc[nH]c1C(=O)NCCNC(=O)c1[nH]cnc1C(=O)Nc1ccccc1 | . | . | 2% | . | 2.3µM* | . | . | 5µM* | 4.4µM* | -1% | ? | 16µM* | .
CN1CCN(C(=O)CCN2C(=O)c3ccccc3C2=O)CC1 | -2% | -3% | 1% | . | 16% | -1% | . | . | . | . | . | . | .
CCOC(=O)CCSc1nc(N2CCOCC2)c2c(c1C#N)CC(C)(C)OC2 | -12% | -6% | -1% | . | 1µM* | 0% | 14% | 4.5µM* | 9% | ? | 11% | 1% | 3%
O=C(Nc1ccc(Br)cc1)c1cccc(C(=O)Nc2ccc(Br)cc2)c1 | ? | . | . | 5% | . | . | . | . | . | . | . | . | .
Cc1cc(C(=O)NCc2ccco2)on1 | 10% | 6% | -1% | -2% | -3% | 0% | . | . | . | . | . | . | .
O=C(Nc1ccccc1-c1nc2ccccc2[nH]1)c1ccc(N2C(=O)CCC2=O)cc1 | -1% | -5% | 2% | -2% | 1.8µM* | -2% | . | 0.71µM* | ? | ? | 4% | -18% | .
CCn1c(=O)n(CC)c2cc(S(=O)(=O)N3CCCCC3)c(C)cc21 | 0% | 5% | ? | ? | ? | -2% | 35% | . | . | . | . | -15% | 6%
C=CCn1c(C)nc2ccccc2c1=O | 0% | -2% | 1% | . | 5% | 1% | . | . | . | . | . | . | .
O=C(COc1ccc(C(=O)c2ccccc2)cc1)Nc1cccnc1 | ? | -31% | -19% | . | 1µM* | -22% | . | ? | 1µM* | -2% | 1µM* | ? | .
CCOC(=O)c1c(C)nc2sc3c(=O)n(-c4ccc(OC)cc4)cnc3c2c1-c1ccc(OC)cc1 | -1% | -1% | -4% | -2% | -9% | -5% | -3% | 1.3µM* | -13% | 2% | -2% | -2% | -2%
COc1ccc(/C=C/C(=O)OC(C)C(=O)c2ccccc2)cc1OC (centres undefined) | -16% | -3% | 12% | . | 9% | 0% | . | . | . | . | . | . | .
O=C(CN1C(=O)COc2ccc(S(=O)(=O)N3CCCC3)cc21)N1CCN(c2cccc(C(F)(F)F)c2)CC1 | 0% | . | . | 3% | . | . | . | . | . | . | . | . | .
Clc1ccc(-c2nc(-c3cc4cc(Cl)ccc4o3)cs2)cc1 | -2% | -7% | 0% | . | 1% | 14% | . | . | . | . | . | . | .
O=C(OCC(=O)N1CCc2ccccc2C1)c1c(F)cccc1Cl | . | . | ? | . | ? | . | . | . | . | . | . | -3% | .
CCCCCCC[C@@H](C/C=C/CCC(=O)N(C)C/C(=C/Cl)C/C(=C\C(=O)N1CC(OC)=CC1=O)OC)OC | . | . | 2.1µM* | . | ? | . | . | . | . | . | . | ? | .
CN(CC(=O)Nc1ccc(F)cc1)C(=O)c1cn(-c2ccccc2)nc1-c1cccs1 | ? | -6% | -6% | . | ? | 0% | . | . | . | . | . | . | .
C#Cc1ccc([C@H]2C=C(C(=O)N3CCN(Cc4ccc5c(c4)OCO5)CC3)O[C@@H](OCc3ccc(CO)cc3)C2)cc1 | -1% | -5% | -10% | . | 1.6µM* | -4% | -7% | 5.6µM* | ? | ? | ? | -3% | -1%
CN=C(N)/N=C(\N)Nc1cc2ccccc2c2ccccc12 | . | . | . | 6%[9.22 µM] | . | . | . | . | . | . | . | . | .
COc1cccc(CNC(=O)C2CCCN(c3nn4c(=O)cc(C)nc4s3)C2)c1 (centres undefined) | 1% | 10% | ? | -9% | ? | -1% | 1% | . | . | . | . | 8% | 6%
